Laboratory results taken from PubChem BioAssay (NCATS).
“And” between values parts separate entries of the source, which are not always exact repeats. Equal entries are not always repeated. Inconclusive results are not listed. Unmarked numbers belong to inactive results. The source made the active and inactive calls. Unless noted, calls come from the whole dose curve.

Legend:
[1] = Cell Viability - BJ (AID 421); conditions: BJ fibroblast viability, qHTS;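 note: potency is the fitted concentration of half-maximal effect; cells exposed to compound for 40 hours at 37 °C before readout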
Summary of the method: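 Luminescent ATP signal (CellTiter-Glo, 20 min at room temperature) served as the read-out of viable BJ cells after 40 hours of compound treatment. Responses were scaled between DMSO and 100 uM tamoxifen, and AC50 values were obtained by Hill modeling.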

[2] = Cell Viability - Jurkat (AID 426;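 active = dose-dependent loss of cell ATP signal giving a full or clear fitted curve, ranked by lower potency value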; note: potency is the fitted concentration of half-maximal effect); conditions: qHTS
Summary of the method: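 Seed 5000 Jurkat E6-1 cells/well; add compound; incubate 40 hr at 37 °C; add CellTiter-Glo; wait 20 min at room temperature; read luminescence. Fit concentration-response with Hill equation for AC50.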

[3] = Cell Viability - HepG2 (AID 433); conditions: qHTS;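 note: potency is the fitted concentration of half-maximal effect; potency for ATP loss meaning cytotoxicity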
Summary of the method: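 Cytotoxicity is scored as loss of intracellular ATP in HepG2 cells exposed to compounds for 40 h. Concentration-response curves, normalized to DMSO and 100 uM tamoxifen, give AC50 values.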

[4] = Cell Viability - MRC5 (AID 434); conditions: MRC5 lung fibroblast viability, qHTS;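 note: potency is the fitted concentration of half-maximal effect; potency reflects cytotoxicity seen as loss of intracellular ATP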
Summary of the method: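 MRC5 normal human lung fibroblasts, 1500 cells/well, exposed to compound for 40 hr at 37 C. Cellular ATP was read by CellTiter-Glo luminescence; data normalized to DMSO and 100 uM tamoxifen, with AC50 from Hill fits.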

[5] = Cell Viability - SK-N-SH (AID 435); conditions: SK-N-SH neuroblastoma cell viability qHTS;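 note: potency is the fitted concentration of half-maximal effect; compound exposure lasted 40 h at 37 °C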
Summary of the method: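 Cells seeded at 1500 per well and incubated 5 hr at 37 °C. Compound added, then 40 hr at 37 °C. CellTiter-Glo added, 20 min at room temperature, luminescence read.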

[6] = Cell Viability - Hek293 (AID 427;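 active = compounds whose dose-response curve shows a full or clear partial loss of cell viability, called from curve shape rather than a numeric limit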;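 note: potency is the fitted concentration of half-maximal effect; cells exposed to compound for 40 hours at 37 °C before reading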); conditions: qHTS
Summary of the method: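 Luminescent ATP read-out (CellTiter-Glo, 20 min RT) after 40 hr compound exposure at 37 °C in complete medium. Signal normalized to DMSO (basal) and 100 uM tamoxifen (100% inhibition); concentration-response fitted with the standard Hill equation to give AC50.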

[7] = molecular target: Cytochrome P450 1A2 (Homo sapiens) (UniProt P05177); assay: p450-cyp1a2 (AID 410); conditions: recombinant CYP1A2, luciferin-ME demethylation, luminescence; series mostly up to 57 µM; note: potency is the fitted concentration of half-maximal effect;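 for activity change, negative = inhibition: -100% = full effect of reference inhibitor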
Summary of the method: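 Inhibition was calculated relative to 57 uM furafylline (full inhibition). The reaction used human CYP1A2 at 20nM with Luciferin-ME at its Km, 100uM, driven by an NADPH-regenerating system for 60 min at room temperature.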

[8] = NFAT Signaling Pathway (AID 444; active = well fitted curve in either direction with a large enough effect, not every such curve was filed as active;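 note: carbachol stimulus at about its EC50 of 1 µM final; % is set by controls: 0 for no effect and ±100 for the full control effect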); conditions: Jurkat NFAT-bla M1, carbachol, beta-lactamase ratio, 5 h; at 38 µM (top of the series) unless noted
Summary of the method: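 Jurkat cells with NFAT-driven β-lactamase reporter and co-expressed M1 receptor, stimulated with carbachol (final 1 uM, ~EC50), compound titration, 5 h at 37 °C. CCF4 loaded 1 h at RT; 460/530 nm ratio gave %activity and AC50.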

Sequence of Cytochrome P450 1A2 (Homo sapiens) (P05177 whole entry, looked up): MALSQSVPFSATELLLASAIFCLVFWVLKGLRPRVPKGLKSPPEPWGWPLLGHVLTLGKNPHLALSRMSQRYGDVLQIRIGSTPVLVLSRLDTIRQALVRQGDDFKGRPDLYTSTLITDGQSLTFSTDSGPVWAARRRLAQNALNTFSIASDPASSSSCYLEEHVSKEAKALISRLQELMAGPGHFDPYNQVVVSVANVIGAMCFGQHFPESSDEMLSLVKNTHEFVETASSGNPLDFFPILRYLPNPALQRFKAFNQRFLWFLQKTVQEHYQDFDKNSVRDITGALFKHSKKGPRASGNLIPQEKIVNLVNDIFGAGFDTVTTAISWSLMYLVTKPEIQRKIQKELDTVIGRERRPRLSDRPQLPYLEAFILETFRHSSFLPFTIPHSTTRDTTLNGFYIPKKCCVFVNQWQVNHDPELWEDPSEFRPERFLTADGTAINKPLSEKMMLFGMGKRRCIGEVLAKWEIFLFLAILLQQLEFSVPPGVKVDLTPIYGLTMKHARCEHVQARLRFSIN

For O=[N+]([O-])c1ccc(F)c([N+](=O)[O-])c1, the Potency [1] was 59.9 µM (active), the Potency [2] was 8.96 µM (active) and the Potency [3] was 46.1 µM (active). The Potency [4] was greater than 92 µM and the Potency [5] was 45.7 µM (active).

In the case of O=C1C2CC=CCC2C(=O)N1SC(Cl)(Cl)Cl (stereo unspecified), the Potency [1] is reported as 54.5 µM (active) and 21.4 µM (active), the Potency [2] is reported as 4.24 µM (active) and 4.76 µM (active) and the Potency [6] is reported as 26.5 µM (active) and 26.9 µM (active). For the same compound, the Potency [3] was 40.6 µM (active) and 37.9 µM (active), the Potency [4] was 24.9 µM (active) and 14.7 µM (active) and the Potency [5] was 27.7 µM (active) and 13.2 µM (active).

For CN1[C@@H]2CC[C@H]1CC(OC1c3ccccc3CCc3ccccc31)C2 (stereo partly specified), the Potency [7] was “inactive” and the activity change, negative = inhibition [8] was -67.9% [at 17.2 µM] (active).

With c1ccc2c(c1)[I+]c1ccccc1-2 the Potency [7] was 126 nM (active) and 20 nM (active) and the activity change, negative = inhibition [8] was -17.4%.

In the case of CCCCCCCCOC(=O)c1ccccc1C(=O)OCCCCCCCC, the Potency [1] is reported as greater than 92 µM, the Potency [6] is reported as greater than 92 µM and the Potency [3] is reported as greater than 92 µM. For the same compound, the Potency [4] was greater than 92 µM and the Potency [5] was greater than 92 µM.

CC(C)CCON=O gave a Potency [1] greater than 92 µM, a Potency [2] greater than 92 µM and a Potency [6] greater than 92 µM. For the same compound, the Potency [3] was greater than 92 µM, the Potency [4] was greater than 92 µM and the Potency [5] was greater than 92 µM.

For [O]=[Cd], the Potency [1] was greater than 92 µM, the Potency [2] was greater than 92 µM and the Potency [6] was greater than 92 µM. It also gave a Potency [3] greater than 92 µM, a Potency [4] greater than 92 µM and a Potency [5] greater than 92 µM.

For S=C=S, the Potency [1] was greater than 92 µM, the Potency [2] was greater than 92 µM and the Potency [6] was greater than 92 µM. For the same compound, the Potency [3] was greater than 92 µM, the Potency [4] was greater than 92 µM and the Potency [5] was greater than 92 µM.

With Oc1cc(Cl)c(Cl)cc1Cl the Potency [1] was greater than 92 µM, the Potency [6] was greater than 92 µM and the Potency [3] was greater than 92 µM. For the same compound, the Potency [4] was greater than 92 µM.

With CCOC(=O)c1ccccc1C(=O)OCC the Potency [1] was greater than 92 µM, the Potency [2] was greater than 92 µM and the Potency [6] was greater than 92 µM. The Potency [3] was greater than 92 µM, the Potency [4] was greater than 92 µM and the Potency [5] was greater than 92 µM.

Work on ClC(Cl)(Cl)Cl yielded a Potency [1] greater than 92 µM, a Potency [2] greater than 92 µM and a Potency [6] greater than 92 µM. For the same compound, the Potency [3] was greater than 92 µM, the Potency [4] was greater than 92 µM and the Potency [5] was greater than 92 µM.

For [O]=[Cr](=[O])([OH])[O][Cr](=[O])(=[O])[OH], the Potency [1] was 19.5 µM (active) and 13.4 µM (active) and 4.66 µM (active), the Potency [2] was 1.88 µM (active) and 3.05 µM (active) and 549 nM (active) and the Potency [6] was 30.9 µM (active) and 31.8 µM (active) and 19.2 µM (active). For the same compound, the Potency [3] was 12.2 µM (active) and 14.7 µM (active) and 7.52 µM (active), the Potency [4] was 4.16 µM (active) and 11.5 µM (active) and 9.77 µM (active) and the Potency [5] was 19.2 µM (active) and 17.1 µM (active) and 3.88 µM (active).

In the case of CCCn1c(=O)c2[nH]c(C3CCCC3)nc2n(CCCOC(=O)c2ccc(S(=O)(=O)F)cc2)c1=O, the Potency [7] is reported as “inactive” and the activity change, negative = inhibition [8] is reported as -34.5%.

For O=C(O)C(Cl)(Cl)Cl, the Potency [1] was greater than 92 µM, the Potency [2] was greater than 92 µM and the Potency [6] was greater than 92 µM. It also gave a Potency [3] greater than 92 µM, a Potency [4] greater than 92 µM and a Potency [5] greater than 92 µM.

In the case of CC(C)Nc1ccc(Nc2ccccc2)cc1, the Potency [2] is reported as 22.8 µM (active) and the Potency [5] is reported as 40.5 µM (active).

Compound ClCC1CO1 (stereo unspecified) has a Potency [1] greater than 92 µM, a Potency [2] greater than 92 µM and a Potency [6] greater than 92 µM. The Potency [3] was greater than 92 µM, the Potency [4] was greater than 92 µM and the Potency [5] was greater than 92 µM.

In the case of O=C/C=C/c1ccccc1, the Potency [1] is reported as greater than 92 µM, the Potency [3] is reported as greater than 92 µM and the Potency [4] is reported as greater than 92 µM. The Potency [5] was greater than 92 µM.

For [Cl-].[Cl-].[Hg+2], the Potency [1] was 29.4 µM (active), the Potency [2] was 25.3 µM (active) and the Potency [6] was 19.4 µM (active). For the same compound, the Potency [4] was 33.4 µM (active) and the Potency [5] was 16 µM (active).

With ClC=C(Cl)Cl the Potency [1] was greater than 92 µM, the Potency [2] was greater than 92 µM and the Potency [6] was greater than 92 µM. For the same compound, the Potency [3] was greater than 92 µM, the Potency [4] was greater than 92 µM and the Potency [5] was greater than 92 µM.

With Clc1ccccc1Cl the Potency [1] was greater than 92 µM, the Potency [2] was greater than 92 µM and the Potency [6] was greater than 92 µM. It also gave a Potency [3] greater than 92 µM, a Potency [4] greater than 92 µM and a Potency [5] greater than 92 µM.

With CCCCCl the Potency [1] was greater than 92 µM, the Potency [2] was greater than 92 µM and the Potency [6] was greater than 92 µM. It also gave a Potency [3] greater than 92 µM, a Potency [4] greater than 92 µM and a Potency [5] greater than 92 µM.

For O=c1ccc2[nH]cc(C3=CCNCC3)c2[nH]1, the Potency [7] was “inactive”.

Work on C[C@H]1CCC[C@H](O)CCCCCc2cc(O)cc(O)c2C(=O)O1 yielded a Potency [1] greater than 92 µM, a Potency [2] greater than 92 µM and a Potency [3] greater than 92 µM. It also gave a Potency [4] greater than 92 µM.

In the case of C[C@]12CCC(=O)C[C@@H]1CC[C@@H]1[C@@H]2CC[C@]2(C)[C@@H](O)CC[C@@H]12, the Potency [1] is reported as greater than 92 µM, the Potency [2] is reported as greater than 92 µM and the Potency [3] is reported as greater than 92 µM. The Potency [4] was greater than 92 µM and the Potency [5] was greater than 92 µM.

O=Cc1ccco1 gave a Potency [1] greater than 92 µM, a Potency [2] greater than 92 µM and a Potency [6] greater than 92 µM. The Potency [3] was greater than 92 µM, the Potency [4] was greater than 92 µM and the Potency [5] was greater than 92 µM.

O=C1CCO1 showed a Potency [1] greater than 92 µM, a Potency [2] greater than 92 µM and a Potency [6] greater than 92 µM. For the same compound, the Potency [3] was greater than 92 µM, the Potency [4] was greater than 92 µM and the Potency [5] was greater than 92 µM.

In the case of COC1=CC(=O)O[C@@H](/C=C/c2ccccc2)C1, the Potency [1] is reported as greater than 92 µM, the Potency [2] is reported as greater than 92 µM and the Potency [6] is reported as greater than 92 µM. The Potency [3] was greater than 92 µM, the Potency [4] was greater than 92 µM and the Potency [5] was greater than 92 µM.

For O=CC=O, the Potency [1] was greater than 92 µM, the Potency [2] was greater than 92 µM and the Potency [6] was greater than 92 µM. It also gave a Potency [3] greater than 92 µM, a Potency [4] greater than 92 µM and a Potency [5] greater than 92 µM.

In the case of CCN(CCCl)Cc1ccccc1Br, the Potency [7] is reported as 15.8 µM (active) and the activity change, negative = inhibition [8] is reported as -24.5%.

For C=CCN=C=S, the Potency [1] was greater than 92 µM, the Potency [2] was greater than 92 µM and the Potency [6] was greater than 92 µM. The Potency [3] was greater than 92 µM, the Potency [4] was greater than 92 µM and the Potency [5] was greater than 92 µM.

In the case of C[C@H]1CC[C@@H]2[C@@H](C)[C@H]3[C@H](C[C@H]4[C@@H]5CC=C6CC(O[C@@H]7O[C@H](CO)[C@H](O)[C@H](O[C@@H]8O[C@H](CO)[C@@H](O)[C@H](O)[C@H]8O)[C@H]7O[C@H]7O[C@@H](C)[C@H](O)[C@@H](O)[C@H]7O)CC[C@]6(C)[C@H]5CC[C@]34C)N2C1 (stereo partly specified), the Potency [1] is reported as 35 µM (active), the Potency [2] is reported as 32.5 µM (active) and the Potency [6] is reported as 39.3 µM (active). The Potency [3] was 23.7 µM (active), the Potency [4] was 45 µM (active) and the Potency [5] was 24.8 µM (active).
